According to PubChem BioAssay (EPA / NIEHS):
Calls of active or inactive are those of the source. Rule for the calls: active = hit-call score of the fitted dose curve at least 0.9, where 1 is the maximum; inactive = score below 0.9.

Experiments:
Conditions in all cases: mRNA level, 48 h; actives raise or lower the signal
CYP2C9 (gene 1559) = assay: LTEA_HepaRG_CYP2C9: Life Technologies and Expression Analysis (LTEA) Assay for CYP2C9 using HepaRG (AID 2283484)
Outline: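 Differentiated human HepaRG cells in serum-free induction medium were exposed 48 h to chemicals in 8-point half-log series from 100 uM (0.5% DMSO), in duplicate. CYP2C9 mRNA was measured by qRT-PCR, normalized to ACTB/GAPDH/POLR2A, with bidirectional fitting versus DMSO.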

CYP2E1 (gene 1571) = assay: LTEA_HepaRG_CYP2E1: Life Technologies and Expression Analysis (LTEA) Assay for CYP2E1 using HepaRG (AID 2283485)
Outline: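 HepaRG cells, plated 48 h, then exposed 48 h in serum-free induction medium to eight half-log concentrations from 100 uM in 0.5% DMSO, duplicate. CYP2E1 mRNA by qRT-PCR, normalized to ACTB/GAPDH/POLR2A; bidirectional fit versus DMSO.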

CYP4A11 (gene 1579) = assay: LTEA_HepaRG_CYP4A11: Life Technologies and Expression Analysis (LTEA) Assay for CYP4A11 using HepaRG (AID 2283486)
Outline: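 Readout is CYP4A11 transcript level by qRT-PCR, normalized to three housekeeping genes and fitted bidirectionally against 0.5% DMSO. Human HepaRG cells were treated 48 h, in duplicate, with an 8-point half-log series topping at 100 uM.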

[1] = read-out: Cytochrome P450 3A4 (Homo sapiens) (UniProt P08684); assay: LTEA_HepaRG_CYP3A4: Life Technologies and Expression Analysis (LTEA) Assay for CYP3A4 using HepaRG (AID 2283487)
Outline: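 HepaRG, 48 h exposure, 8-pt CRC from 100 uM (half-log), 0.5% DMSO, duplicates; serum-free induction medium. Readout: CYP3A4 mRNA, qRT-PCR, ACTB/GAPDH/POLR2A normalization. Bidirectional fit vs DMSO.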

[2] = read-out: DNA damage-inducible transcript 3 (DDIT3), DDIT3 (gene 1649); assay: LTEA_HepaRG_DDIT3: Life Technologies and Expression Analysis (LTEA) Assay for DNA damage-inducible transcript 3 (DDIT3) using HepaRG (AID 2283488)
Outline: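 HepaRG cells, 48 h after plating, exposed 48 h in serum-free induction medium to 8 half-log concentrations up to 100 uM in 0.5% DMSO, in duplicate. DDIT3 mRNA measured by TaqMan qRT-PCR, normalized to ACTB, GAPDH and POLR2A. Fitted bidirectionally against DMSO.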

[3] = read-out: Pro-epidermal growth factor (Homo sapiens) (UniProt P01133); assay: LTEA_HepaRG_EGF: Life Technologies and Expression Analysis (LTEA) Assay for Epidermal growth factor (EGF) using HepaRG (AID 2283489)
Outline: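 EGF transcript measured by Fluidigm TaqMan qRT-PCR with three housekeeping genes for normalization, 48 h after dosing HepaRG cultures in duplicate (top 100 uM, half-log steps, 0.5% DMSO vehicle). Gain or loss relative to DMSO fitted.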

[4] = read-out: Early growth response protein 1 (EGR1) transcription factor, EGR1 (gene 1958); assay: LTEA_HepaRG_EGR1: Life Technologies and Expression Analysis (LTEA) Assay for Early growth response protein 1 (EGR1) transcription factor using HepaRG (AID 2283490)
Outline: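 Differentiated HepaRG cells in serum-free induction medium exposed 48 hours, duplicate, to 8 half-log concentrations up to 100 uM in 0.5% DMSO. EGR1 mRNA measured by TaqMan qRT-PCR, normalized to ACTB, GAPDH, POLR2A; bidirectional fit versus DMSO.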

[5] = read-out: Ezrin (EZR), EZR (gene 7430); assay: LTEA_HepaRG_EZR: Life Technologies and Expression Analysis (LTEA) Assay for Ezrin (EZR) using HepaRG (AID 2283491)
Outline: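 Read-out is EZR transcript level by qRT-PCR, normalized to three housekeeping genes and fitted bidirectionally against the DMSO control. Human HepaRG cells received test chemicals for 48 h at eight half-log concentrations up to 100 uM in 0.5% DMSO.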

[6] = read-out: Cytochrome P450 3A7 (Homo sapiens) (UniProt P24462); assay: LTEA_HepaRG_CYP3A7: Life Technologies and Expression Analysis (LTEA) Assay for CYP3A7 using HepaRG (AID 2283492)
Outline: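 CYP3A7 transcript measured by qRT-PCR (ACTB, GAPDH, POLR2A normalization) after 48 h chemical exposure of HepaRG cells in duplicate. Eight half-log concentrations, maximum 100 uM, 0.5% DMSO vehicle; bidirectional curve fitting against DMSO baseline.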

CYP3A5 (gene 1577) = assay: LTEA_HepaRG_CYP3A5: Life Technologies and Expression Analysis (LTEA) Assay for CYP3A5 using HepaRG (AID 2283493)
Outline: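 HepaRG cells, plated 48 h then in serum-free induction medium, dosed in duplicate for 48 h with eight half-log concentrations up to 100 uM in 0.5% DMSO. Gene mRNA by Fluidigm TaqMan qRT-PCR, normalized to ACTB, GAPDH, POLR2A.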

[7] = read-out: Fatty Acid-Binding Protein 1 (FABP1), FABP1 (gene 2168); assay: LTEA_HepaRG_FABP1: Life Technologies and Expression Analysis (LTEA) Assay for Fatty Acid-Binding Protein 1 (FABP1) using HepaRG (AID 2283494)
Outline: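 Differentiated human HepaRG cells exposed 48 h in serum-free induction medium to eight half-log concentrations up to 100 uM (0.5% DMSO), duplicate. FABP1 mRNA by qRT-PCR, normalised to ACTB, GAPDH, POLR2A; bidirectional fitting against DMSO.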

[8] = read-out: Cytochrome P450 4A22 (Homo sapiens) (UniProt Q5TCH4); assay: LTEA_HepaRG_CYP4A22: Life Technologies and Expression Analysis (LTEA) Assay for Cytochrome P450 4A22 (CYP4A22) using HepaRG (AID 2283495)
Outline: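 Gene expression measured by qRT-PCR against three housekeeping genes (ACTB, GAPDH, POLR2A), with gain or loss fitted relative to 0.5% DMSO vehicle. HepaRG cultures received 48 h chemical treatment, top concentration 100 uM, half-log steps, duplicate wells.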

[9] = read-out: Cytochrome P450 7A1 (Homo sapiens) (UniProt P22680); assay: LTEA_HepaRG_CYP7A1: Life Technologies and Expression Analysis (LTEA) Assay for Cytochrome P450 7A1 (CYP7A1) using HepaRG (AID 2283496)
Outline: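 HepaRG cells plated 48 h, then switched to serum-free induction medium and exposed in duplicate for 48 h to 8-point half-log series from 100 uM in 0.5% DMSO. CYP7A1 mRNA by qRT-PCR (TaqMan), normalized to ACTB/GAPDH/POLR2A; bidirectional fit versus DMSO.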

[10] = read-out: Glutathione S-Transferase (GSTA2), GSTA2 (gene 2939); assay: LTEA_HepaRG_GSTA2: Life Technologies and Expression Analysis (LTEA) Assay for Glutathione S-Transferase (GSTA2) using HepaRG (AID 2283497)
Outline: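 Differentiated human HepaRG cells were exposed in duplicate for 48 h in serum-free induction medium, 8 points from 100 uM top in half-log steps, 0.5% DMSO. GSTA2 mRNA was measured by TaqMan qRT-PCR, normalized to ACTB, GAPDH and POLR2A; bidirectional fit versus DMSO.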

[11] = read-out: Glutamate-cysteine ligase catalytic (GCLC), GCLC (gene 2729); assay: LTEA_HepaRG_GCLC: Life Technologies and Expression Analysis (LTEA) Assay for Glutamate-cysteine ligase catalytic (GCLC) using HepaRG (AID 2283498)
Outline: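 Differentiated HepaRG cells exposed 48 h in serum-free induction medium, eight-point half-log series topping at 100 uM in 0.5% DMSO, duplicates. GCLC mRNA by qRT-PCR normalized to ACTB, GAPDH and POLR2A, fitted bidirectionally versus DMSO.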

[12] = read-out: growth arrest and DNA damage 45 (GADD45G), GADD45G (gene 10912); assay: LTEA_HepaRG_GADD45G: Life Technologies and Expression Analysis (LTEA) Assay for growth arrest and DNA damage 45 (GADD45G) using HepaRG (AID 2283499)
Outline: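 GADD45G transcript level by qRT-PCR (housekeeping-normalized: ACTB, GAPDH, POLR2A) after 48 h chemical treatment of a single HepaRG lot in serum-free induction medium; eight-point half-log series up to 100 uM in 0.5% DMSO, duplicates, up- or down-regulation scored.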

[13] = read-out: Glutamate-cysteine ligase regulatory (GCLM), GCLM (gene 2730); assay: LTEA_HepaRG_GCLM: Life Technologies and Expression Analysis (LTEA) Assay for Glutamate-cysteine ligase regulatory (GCLM) using HepaRG (AID 2283500)
Outline: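 Differentiated HepaRG cells exposed 48 h in serum-free induction medium to eight half-log concentrations up to 100 uM (0.5% DMSO). GCLM mRNA by TaqMan qRT-PCR, normalized to ACTB, GAPDH and POLR2A; bidirectional fit versus DMSO.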

[14] = read-out: Glutathione S-transferase M3 (GSTM3), GSTM3 (gene 2947); assay: LTEA_HepaRG_GSTM3: Life Technologies and Expression Analysis (LTEA) Assay for Glutathione S-transferase M3 (GSTM3) using HepaRG (AID 2283501)
Outline: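 GSTM3 transcript levels came from Fluidigm TaqMan qRT-PCR normalized to three housekeeping genes, fitted in both directions against DMSO. HepaRG cultures received chemicals for 48 h in serum-free induction medium (0.5% DMSO), 8 half-log concentrations up to 100 uM, duplicate.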

[15] = read-out: Heat shock 70 kDa protein 1 (HSPA1A), gene 3303; assay: LTEA_HepaRG_HSPA1A: Life Technologies and Expression Analysis (LTEA) Assay for Heat shock 70 kDa protein 1 (HSPA1A) using HepaRG (AID 2283502)
Outline: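 Human HepaRG cells in serum-free induction medium were exposed in duplicate for 48 h to 8 half-log concentrations, highest 100 uM, in 0.5% DMSO. HSPA1A mRNA read by TaqMan qRT-PCR, normalized to ACTB, GAPDH, POLR2A, fitted bidirectionally against DMSO.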

[16] = read-out: Hypoxia-inducible factor 1-alpha (Homo sapiens) (UniProt Q16665); assay: LTEA_HepaRG_HIF1A: Life Technologies and Expression Analysis (LTEA) Assay for Hypoxia-inducible factor 1 (HIF1A) Trancription factor using HepaRG (AID 2283503)
Outline: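 Differentiated HepaRG cells in serum-free induction medium exposed 48 h, in duplicate, to 8-point half-log series from 100 uM in 0.5% DMSO. HIF1A mRNA measured by TaqMan qRT-PCR, normalized to ACTB/GAPDH/POLR2A, fitted bidirectionally versus DMSO.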

Measured: AC50

Sequence of Cytochrome P450 3A4 (Homo sapiens) (P08684 whole entry, looked up): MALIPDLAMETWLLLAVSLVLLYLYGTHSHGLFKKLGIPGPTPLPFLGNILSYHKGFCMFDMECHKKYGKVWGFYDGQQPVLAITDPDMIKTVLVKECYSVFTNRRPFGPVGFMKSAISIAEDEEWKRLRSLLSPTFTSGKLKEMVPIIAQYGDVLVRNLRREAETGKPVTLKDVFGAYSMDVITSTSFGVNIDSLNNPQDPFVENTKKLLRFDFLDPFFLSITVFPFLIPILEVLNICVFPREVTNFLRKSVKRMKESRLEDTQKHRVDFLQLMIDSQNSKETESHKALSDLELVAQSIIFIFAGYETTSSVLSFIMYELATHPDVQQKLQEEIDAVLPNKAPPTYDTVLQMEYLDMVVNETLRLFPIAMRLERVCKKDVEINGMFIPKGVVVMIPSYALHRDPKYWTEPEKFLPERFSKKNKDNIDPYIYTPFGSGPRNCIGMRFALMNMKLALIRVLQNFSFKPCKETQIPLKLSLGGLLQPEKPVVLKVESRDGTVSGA
Sequence of Hypoxia-inducible factor 1-alpha (Homo sapiens) (Q16665 whole entry, looked up): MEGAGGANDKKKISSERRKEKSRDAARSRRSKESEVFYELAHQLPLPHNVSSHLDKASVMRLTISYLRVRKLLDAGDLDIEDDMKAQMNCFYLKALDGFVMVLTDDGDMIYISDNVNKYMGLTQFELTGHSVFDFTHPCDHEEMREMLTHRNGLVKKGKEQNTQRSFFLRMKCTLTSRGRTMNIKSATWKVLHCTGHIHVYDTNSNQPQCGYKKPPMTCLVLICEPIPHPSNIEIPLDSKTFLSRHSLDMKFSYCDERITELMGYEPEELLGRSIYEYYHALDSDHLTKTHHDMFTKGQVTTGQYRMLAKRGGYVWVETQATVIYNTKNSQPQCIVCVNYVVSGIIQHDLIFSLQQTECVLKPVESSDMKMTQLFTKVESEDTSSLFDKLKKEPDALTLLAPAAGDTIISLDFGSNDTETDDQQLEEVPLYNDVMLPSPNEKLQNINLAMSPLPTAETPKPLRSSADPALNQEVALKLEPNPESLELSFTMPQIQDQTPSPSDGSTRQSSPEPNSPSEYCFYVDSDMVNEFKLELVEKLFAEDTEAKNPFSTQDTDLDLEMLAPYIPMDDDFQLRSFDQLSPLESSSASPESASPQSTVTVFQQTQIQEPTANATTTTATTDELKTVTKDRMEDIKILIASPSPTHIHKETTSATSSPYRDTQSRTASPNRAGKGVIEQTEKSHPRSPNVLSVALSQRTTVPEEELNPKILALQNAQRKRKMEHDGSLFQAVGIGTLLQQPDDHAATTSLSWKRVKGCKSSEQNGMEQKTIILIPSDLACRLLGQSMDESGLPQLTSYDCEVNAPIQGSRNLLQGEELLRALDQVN
Sequence of Cytochrome P450 3A7 (Homo sapiens) (P24462 whole entry, looked up): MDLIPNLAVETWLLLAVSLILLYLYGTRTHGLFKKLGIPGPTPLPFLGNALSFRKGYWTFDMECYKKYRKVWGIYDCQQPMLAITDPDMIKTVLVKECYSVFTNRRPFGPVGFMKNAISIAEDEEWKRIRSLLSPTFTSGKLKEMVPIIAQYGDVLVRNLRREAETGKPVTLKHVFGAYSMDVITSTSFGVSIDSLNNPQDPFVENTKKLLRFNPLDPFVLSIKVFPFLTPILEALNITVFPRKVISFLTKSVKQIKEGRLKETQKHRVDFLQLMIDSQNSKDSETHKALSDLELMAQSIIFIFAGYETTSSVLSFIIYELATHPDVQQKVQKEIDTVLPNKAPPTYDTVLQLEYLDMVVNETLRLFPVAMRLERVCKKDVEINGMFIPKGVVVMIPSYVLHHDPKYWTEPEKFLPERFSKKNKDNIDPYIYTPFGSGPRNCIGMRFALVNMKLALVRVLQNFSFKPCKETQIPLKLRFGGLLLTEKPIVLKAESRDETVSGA

Cn1c(=O)c2c(ncn2C)n(C)c1=O
inactive: CYP2C9 (gene 1559) | CYP2E1 (gene 1571) | CYP4A11 (gene 1579) | [1] | [2] | [3] | [4] | [5] | [6] | CYP3A5 (gene 1577) | [7] | [8] | [9] | [10] | [11] | [12] | [13] | [14] | [15] | [16]

CNS(=O)(=O)c1cc(C(=O)N2CCC(CCN3C4CCC3CC(n3c(C)nc5ccccc53)C4)(c3cccc(F)c3)CC2)c(Cl)cc1F (stereo not given)
inactive: [1] | [3] | [4] | CYP3A5 (gene 1577) | [11] | [13] | [14] | [15] | [16]
active: CYP2C9 (gene 1559) 19.2 µM | CYP2E1 (gene 1571) 17.7 µM | CYP4A11 (gene 1579) 18.5 µM | [2] 29 µM | [5] 29.6 µM | [6] 9.92 µM | [7] 18.4 µM | [8] 22.7 µM | [9] 21.5 µM | [10] 31.8 µM | [12] 30.8 µM

Nc1cccc(N)c1
inactive: CYP2C9 (gene 1559) | CYP2E1 (gene 1571) | CYP4A11 (gene 1579) | [1] | [2] | [3] | [4] | [5] | [6] | CYP3A5 (gene 1577) | [7] | [8] | [9] | [10] | [11] | [12] | [13] | [14] | [15] | [16]

COc1ccc(-n2nc(C(F)F)cc2-c2ccc(S(C)=O)cc2)cc1 (stereo not given)
inactive: CYP2C9 (gene 1559) | [2] | [3] | [4] | [5] | CYP3A5 (gene 1577) | [7] | [9] | [10] | [11] | [12] | [13] | [14] | [16]
active: CYP2E1 (gene 1571) 25 µM | CYP4A11 (gene 1579) 68.8 µM | [1] 17.1 µM | [6] 19.3 µM | [8] 15.6 µM | [15] 43.5 µM

CCOC(=O)c1ccc(C2CCC(NC[C@H](O)COc3ccc(O)c(NS(C)(=O)=O)c3)CC2)cc1 (stereo not given in full)
inactive: CYP2C9 (gene 1559) | CYP2E1 (gene 1571) | CYP4A11 (gene 1579) | [1] | [2] | [3] | [4] | [5] | [6] | CYP3A5 (gene 1577) | [7] | [8] | [9] | [10] | [11] | [12] | [13] | [14] | [15] | [16]

CCN(C(=O)c1cc(C)cc(OC[C@H](C)Nc2ccncc2)c1)C(C)C
active: CYP2C9 (gene 1559) 56.6 µM | CYP2E1 (gene 1571) 27.9 µM | CYP4A11 (gene 1579) 33.8 µM | [1] 8.63 µM | [2] 48 µM | [6] 8.43 µM | [7] 2.25 µM | [8] 33.8 µM | [9] 50.5 µM | [12] 33.8 µM
inactive: [3] | [4] | [5] | CYP3A5 (gene 1577) | [10] | [11] | [13] | [14] | [15] | [16]
